Consider 10 sequences from article PMC11006913.

Substitutions are numbered along the chain they refer to.

What all share (experiment): PBM; 200 nM protein, PBS
Common to all, as to conditions: dsDNA, one strand shown

Assay [1] deals with T1, VENTX (Homo sapiens, UniProt O95231 78-163, R121Q).
T1 sequence: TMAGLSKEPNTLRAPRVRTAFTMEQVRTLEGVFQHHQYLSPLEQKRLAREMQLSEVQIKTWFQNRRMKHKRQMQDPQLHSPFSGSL

Assay [2] concerns the target HOXB9 (Homo sapiens, UniProt P17482 171-250, T197M).
The target of assay [3] is T2, VENTX (Homo sapiens, UniProt O95231 78-163).
T2 sequence: T1 sequence with Q44R

The target of assay [4] is T3, VENTX (Homo sapiens, UniProt O95231 78-163, Y115F).
T3 sequence: T1 sequence with Y38F, Q44R

Assay [5] concerns the target HOXB9 (Homo sapiens, UniProt P17482 171-250).
Assay [6] has as its target ALX3 (Homo sapiens, UniProt O95076 139-225, N203Q).
The target of assay [7] is ALX3 (Homo sapiens, UniProt O95076 139-225).
Chain of ALX3 (Homo sapiens, UniProt O95076 139-225) (O95076 139-225): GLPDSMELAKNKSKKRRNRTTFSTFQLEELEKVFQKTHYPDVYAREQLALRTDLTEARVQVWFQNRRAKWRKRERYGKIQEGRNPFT
Assay [8] addresses ALX3 (Homo sapiens, UniProt O95076 139-225, L168Q).
Assay [9] deals with HOXB9 (Homo sapiens, UniProt P17482 171-250, R186Q).
Chain of HOXB9 (Homo sapiens, UniProt P17482 171-250, R186Q) (P17482 171-250 R186Q): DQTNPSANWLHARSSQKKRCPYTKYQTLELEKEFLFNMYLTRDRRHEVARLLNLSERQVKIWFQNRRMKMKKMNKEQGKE
For assay [10], the target named is ALX3 (Homo sapiens, UniProt O95076 139-225, L168V).
Chain of ALX3 (Homo sapiens, UniProt O95076 139-225, L168V) (O95076 139-225 L168V): as the sequence (O95076 139-225) above, with L30V counted along it
In assay [11] the target is ALX3 (Homo sapiens, UniProt O95076 139-225, N203S).
Chain of ALX3 (Homo sapiens, UniProt O95076 139-225, N203S) (O95076 139-225 N203S): as the sequence (O95076 139-225) above, with N65S counted along it
The target of assay [12] is HOXD13 (Homo sapiens, UniProt P35453 263-343, T313R).
Chain of HOXD13 (Homo sapiens, UniProt P35453 263-343, T313R) (P35453 263-343 T313R): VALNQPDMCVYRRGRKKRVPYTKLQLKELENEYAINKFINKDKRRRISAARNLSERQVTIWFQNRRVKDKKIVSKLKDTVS
Assay [13] has as its target HOXD13 (Homo sapiens, UniProt P35453 263-343).
Assay [14] deals with HOXD13 (Homo sapiens, UniProt P35453 263-343, T313A).
Chain of HOXD13 (Homo sapiens, UniProt P35453 263-343, T313A) (P35453 263-343 T313A): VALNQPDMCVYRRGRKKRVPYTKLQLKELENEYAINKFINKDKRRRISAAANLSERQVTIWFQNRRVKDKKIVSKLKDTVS
Assay [15] has as its target ALX4 (Homo sapiens, UniProt Q9H161 200-286).
In assay [16] the target is ALX4 (Homo sapiens, UniProt Q9H161 200-286, Q225E).
Chain of ALX4 (Homo sapiens, UniProt Q9H161 200-286, Q225E) (Q9H161 200-286 Q225E): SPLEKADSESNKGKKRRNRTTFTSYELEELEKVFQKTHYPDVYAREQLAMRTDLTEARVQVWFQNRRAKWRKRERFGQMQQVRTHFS
Assay [17] concerns the target HOXA2 (Homo sapiens, UniProt O43364 129-215, R185T).
Assay [18] has as its target HOXA2 (Homo sapiens, UniProt O43364 129-215, R185K).
The target of assay [19] is HOXA2 (Homo sapiens, UniProt O43364 129-215, Y150S).
Chain of HOXA2 (Homo sapiens, UniProt O43364 129-215, Y150S) (O43364 129-215 Y150S): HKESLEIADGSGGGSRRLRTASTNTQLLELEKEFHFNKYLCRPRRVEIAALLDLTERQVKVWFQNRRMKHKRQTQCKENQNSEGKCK
Assay [20] concerns the target HOXA2 (Homo sapiens, UniProt O43364 129-215).
The target of assay [21] is MSX2 (Homo sapiens, UniProt P35548 130-214, R199I).
Chain of MSX2 (Homo sapiens, UniProt P35548 130-214, R199I) (P35548 130-214 R199I): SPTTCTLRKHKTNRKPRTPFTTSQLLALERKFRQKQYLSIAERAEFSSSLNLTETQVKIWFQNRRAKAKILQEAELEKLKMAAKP
In assay [22] the target is MSX2 (Homo sapiens, UniProt P35548 130-214).
Chain of MSX2 (Homo sapiens, UniProt P35548 130-214) (P35548 130-214): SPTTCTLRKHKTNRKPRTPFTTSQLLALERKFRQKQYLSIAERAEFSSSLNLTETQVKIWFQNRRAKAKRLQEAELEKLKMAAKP
Assay [23] addresses MSX2 (Homo sapiens, UniProt P35548 130-214, F161Y).

Chain of HOXA2 (Homo sapiens, UniProt O43364 129-215, R185T) (O43364 129-215 R185T): as the sequence (O43364 129-215 Y150S) above, with S22Y, R57T counted along it
Chain of HOXA2 (Homo sapiens, UniProt O43364 129-215) (O43364 129-215): as the sequence (O43364 129-215 Y150S) above, with S22Y counted along it
Chain of ALX3 (Homo sapiens, UniProt O95076 139-225, N203Q) (O95076 139-225 N203Q): as the sequence (O95076 139-225) above, with N65Q counted along it
Chain of ALX3 (Homo sapiens, UniProt O95076 139-225, L168Q) (O95076 139-225 L168Q): as the sequence (O95076 139-225) above, with L30Q counted along it
Chain of HOXA2 (Homo sapiens, UniProt O43364 129-215, R185K) (O43364 129-215 R185K): as the sequence (O43364 129-215 Y150S) above, with S22Y, R57K counted along it
Chain of ALX4 (Homo sapiens, UniProt Q9H161 200-286) (Q9H161 200-286): as the sequence (Q9H161 200-286 Q225E) above, with E26Q counted along it
Chain of HOXB9 (Homo sapiens, UniProt P17482 171-250, T197M) (P17482 171-250 T197M): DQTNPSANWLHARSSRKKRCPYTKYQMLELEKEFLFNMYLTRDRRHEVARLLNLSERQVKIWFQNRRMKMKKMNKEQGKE
Chain of HOXB9 (Homo sapiens, UniProt P17482 171-250) (P17482 171-250): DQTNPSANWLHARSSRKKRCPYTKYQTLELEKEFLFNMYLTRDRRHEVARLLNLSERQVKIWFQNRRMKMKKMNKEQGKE
Chain of HOXD13 (Homo sapiens, UniProt P35453 263-343) (P35453 263-343): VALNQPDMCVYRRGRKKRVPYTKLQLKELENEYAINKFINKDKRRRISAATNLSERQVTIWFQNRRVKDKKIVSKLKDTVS
Chain of MSX2 (Homo sapiens, UniProt P35548 130-214, F161Y) (P35548 130-214 F161Y): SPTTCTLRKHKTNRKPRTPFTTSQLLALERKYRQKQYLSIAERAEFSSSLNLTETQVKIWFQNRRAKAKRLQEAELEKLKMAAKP

GACCCAGC: the binding signal in assay [1] was 8.18 upbm affinity estimate (log intensity, higher = more binding, comparable within an allelic series); in assay [2] it was 8.5 upbm affinity estimate (log intensity, higher = more binding, comparable within an allelic series); in [3], 8.16 upbm affinity estimate (log intensity, higher = more binding, comparable within an allelic series); in [4], 8.12 upbm affinity estimate (log intensity, higher = more binding, comparable within an allelic series); in [5] it was 8.47 upbm affinity estimate (log intensity, higher = more binding, comparable within an allelic series); in assay [6] it was 7.75 upbm affinity estimate (log intensity, higher = more binding, comparable within an allelic series). Besides, the binding signal in assay [7] was 7.56 upbm affinity estimate (log intensity, higher = more binding, comparable within an allelic series); in assay [8], 7.85 upbm affinity estimate (log intensity, higher = more binding, comparable within an allelic series); in assay [9], 8.49 upbm affinity estimate (log intensity, higher = more binding, comparable within an allelic series); in [10] it was 7.79 upbm affinity estimate (log intensity, higher = more binding, comparable within an allelic series); in assay [11], 7.8 upbm affinity estimate (log intensity, higher = more binding, comparable within an allelic series).
On to AGAGGGGC, for which the binding signal is 8.19 upbm affinity estimate (log intensity, higher = more binding, comparable within an allelic series) in assay [1]; 8.56 upbm affinity estimate (log intensity, higher = more binding, comparable within an allelic series) in [2]; 8.3 upbm affinity estimate (log intensity, higher = more binding, comparable within an allelic series) in [3]; 8.07 upbm affinity estimate (log intensity, higher = more binding, comparable within an allelic series) in assay [4]; 8.46 upbm affinity estimate (log intensity, higher = more binding, comparable within an allelic series) in assay [5]; 9.48 upbm affinity estimate (log intensity, higher = more binding, comparable within an allelic series) in assay [12]. For the same sequence, the binding signal is 9.71 upbm affinity estimate (log intensity, higher = more binding, comparable within an allelic series) in [13]; 9.59 upbm affinity estimate (log intensity, higher = more binding, comparable within an allelic series) in assay [14]; 8.41 upbm affinity estimate (log intensity, higher = more binding, comparable within an allelic series) in [9].
Turning to TAATGTGA, the binding signal in assay [1] is 10.5 upbm affinity estimate (log intensity, higher = more binding, comparable within an allelic series).
AAATCTAC: the binding signal in assay [1] was 9.32 upbm affinity estimate (log intensity, higher = more binding, comparable within an allelic series); in [3], 9.65 upbm affinity estimate (log intensity, higher = more binding, comparable within an allelic series).
Consider CCCAGAGG, for which the binding signal is 7.95 upbm affinity estimate (log intensity, higher = more binding, comparable within an allelic series) in assay [1]; 7.77 upbm affinity estimate (log intensity, higher = more binding, comparable within an allelic series) in assay [3]; 8.01 upbm affinity estimate (log intensity, higher = more binding, comparable within an allelic series) in [15]; 7.81 upbm affinity estimate (log intensity, higher = more binding, comparable within an allelic series) in assay [4]; 8 upbm affinity estimate (log intensity, higher = more binding, comparable within an allelic series) in assay [16]; 7.09 upbm affinity estimate (log intensity, higher = more binding, comparable within an allelic series) in assay [17]. For the same sequence, the binding signal in [6] was 7.67 upbm affinity estimate (log intensity, higher = more binding, comparable within an allelic series); in [18], 10.2 upbm affinity estimate (log intensity, higher = more binding, comparable within an allelic series); in assay [7] it was 7.71 upbm affinity estimate (log intensity, higher = more binding, comparable within an allelic series); in [8], 7.65 upbm affinity estimate (log intensity, higher = more binding, comparable within an allelic series); in assay [10] it was 7.63 upbm affinity estimate (log intensity, higher = more binding, comparable within an allelic series); in [19], 10.3 upbm affinity estimate (log intensity, higher = more binding, comparable within an allelic series). Moreover, the binding signal is 7.62 upbm affinity estimate (log intensity, higher = more binding, comparable within an allelic series) in assay [11] and 7.15 upbm affinity estimate (log intensity, higher = more binding, comparable within an allelic series) in assay [20].
Take AATAACAC: the binding signal is 9.57 upbm affinity estimate (log intensity, higher = more binding, comparable within an allelic series) in assay [1] and 9.93 upbm affinity estimate (log intensity, higher = more binding, comparable within an allelic series) in [3].
As for GCCAGGCA, the binding signal in [1] is 8.27 upbm affinity estimate (log intensity, higher = more binding, comparable within an allelic series); in assay [3] it was 8.55 upbm affinity estimate (log intensity, higher = more binding, comparable within an allelic series); in assay [4] it was 8.35 upbm affinity estimate (log intensity, higher = more binding, comparable within an allelic series).
For AATGTATC, the binding signal was 9.76 upbm affinity estimate (log intensity, higher = more binding, comparable within an allelic series) in assay [1] and 10.1 upbm affinity estimate (log intensity, higher = more binding, comparable within an allelic series) in [3].
With CGATTAGC, the binding signal in [1] is 11.7 upbm affinity estimate (log intensity, higher = more binding, comparable within an allelic series); in [3] it was 12.8 upbm affinity estimate (log intensity, higher = more binding, comparable within an allelic series); in [4], 11.6 upbm affinity estimate (log intensity, higher = more binding, comparable within an allelic series).
Regarding CCGAGGGC, the binding signal in assay [1] is 7.98 upbm affinity estimate (log intensity, higher = more binding, comparable within an allelic series); in assay [3] it was 8.24 upbm affinity estimate (log intensity, higher = more binding, comparable within an allelic series); in [15] it was 8.14 upbm affinity estimate (log intensity, higher = more binding, comparable within an allelic series); in assay [4] it was 8.11 upbm affinity estimate (log intensity, higher = more binding, comparable within an allelic series); in assay [16], 8.07 upbm affinity estimate (log intensity, higher = more binding, comparable within an allelic series); in assay [17], 7.12 upbm affinity estimate (log intensity, higher = more binding, comparable within an allelic series). Also, the binding signal in assay [21] was 9.49 upbm affinity estimate (log intensity, higher = more binding, comparable within an allelic series); in assay [18], 10.3 upbm affinity estimate (log intensity, higher = more binding, comparable within an allelic series); in assay [22], 9.42 upbm affinity estimate (log intensity, higher = more binding, comparable within an allelic series); in assay [23], 9.43 upbm affinity estimate (log intensity, higher = more binding, comparable within an allelic series); in [19] it was 10.3 upbm affinity estimate (log intensity, higher = more binding, comparable within an allelic series); in [20], 7.2 upbm affinity estimate (log intensity, higher = more binding, comparable within an allelic series).
